The sequences below were run against NAGPA (assay: pooled miR-30 sensor sort-seq; sequence = guide strand). Conditions: shRNA.
Also: reference of the scale not given here.

**Q.** For TTGAGCACAAAGGTGGCAGAGC, which sensor-assay potency score (higher = more potent) is on record?
**A.** The sensor-assay potency score (higher = more potent) was -0.854.

**Q.** TGTCTCGTCACACTCTGTGGCT was tested. Which sensor-assay potency score (higher = more potent) did it give?
**A.** Its sensor-assay potency score (higher = more potent) is -0.832.

**Q.** TTGATGTAGATGCTTCCATTAC was tested. Which sensor-assay potency score (higher = more potent) did it give?
**A.** The sensor-assay potency score (higher = more potent) was -1.88.

**Q.** With TTCCTCTCTGCTCTGGACAGGA as the sequence, how does the sensor-assay potency score (higher = more potent) read?
**A.** The sensor-assay potency score (higher = more potent) was -0.227.

**Q.** For AGTAGCAAGTCGTCGTCGCGGG, which sensor-assay potency score (higher = more potent) is on record?
**A.** The sensor-assay potency score (higher = more potent) was -1.2.

**Q.** For TCTCGTCACACTCTGTGGCTTG, which sensor-assay potency score (higher = more potent) is on record?
**A.** The sensor-assay potency score (higher = more potent) was 0.00905.

**Q.** TAGGGCAGTAGCAAGTCGTCGT was tested. Which sensor-assay potency score (higher = more potent) did it give?
**A.** Its sensor-assay potency score (higher = more potent) is 0.274.

**Q.** For TGTGTCTCGTCACACTCTGTGG, which sensor-assay potency score (higher = more potent) is on record?
**A.** Its sensor-assay potency score (higher = more potent) is -1.05.

What follows are sequences tested against NAGS in the same assay as above. Conditions: shRNA.

**Q.** TTGACCAGGTCCACTAGACGGC was tested. Which sensor-assay potency score (higher = more potent) did it give?
**A.** Its sensor-assay potency score (higher = more potent) is -0.973.

**Q.** How did the sensor-assay potency score (higher = more potent) turn out when TTACTCAGGACCTTATGACTGC was run?
**A.** The sensor-assay potency score (higher = more potent) was -0.0355.

**Q.** TGTAGCTTTAGAGTGAGTCGAG was tested. Which sensor-assay potency score (higher = more potent) did it give?
**A.** Its sensor-assay potency score (higher = more potent) is 0.177.

**Q.** With TCACTGTGTTTGAAGTACCAGG as the sequence, how does the sensor-assay potency score (higher = more potent) read?
**A.** The sensor-assay potency score (higher = more potent) was -0.966.

**Q.** How did the sensor-assay potency score (higher = more potent) turn out when TTGCACACCAGGTCCAGGTCGG was run?
**A.** Its sensor-assay potency score (higher = more potent) is -0.37.

**Q.** Which sensor-assay potency score (higher = more potent) does the source give for TTGATGGGGTTGGTGACCCGGG here?
**A.** The sensor-assay potency score (higher = more potent) was -1.22.

**Q.** Which sensor-assay potency score (higher = more potent) does the source give for TTTAGAGTGAGTCGAGTTGGGG here?
**A.** Its sensor-assay potency score (higher = more potent) is -0.776.

**Q.** Which sensor-assay potency score (higher = more potent) does the source give for TAGTCGTCCCTGAGCTTCTTGC here?
**A.** The sensor-assay potency score (higher = more potent) was -1.38.

**Q.** For TTGAGGAAGATGATTTTGGTGG, which sensor-assay potency score (higher = more potent) is on record?
**A.** The sensor-assay potency score (higher = more potent) was -0.197.

**Q.** For TTATTGAGGAAGATGATTTTGG, which sensor-assay potency score (higher = more potent) is on record?
**A.** The sensor-assay potency score (higher = more potent) was -0.526.

**Q.** TTAGAGTGAGTCGAGTTGGGGT was tested. Which sensor-assay potency score (higher = more potent) did it give?
**A.** Its sensor-assay potency score (higher = more potent) is -0.187.

**Q.** Which sensor-assay potency score (higher = more potent) does the source give for TCTACCAGCACCTTGCAGCTCT here?
**A.** The sensor-assay potency score (higher = more potent) was 0.351.

Each sequence was assayed against NAP1L5 in the same assay as above. Conditions: shRNA.

**Q.** For ATACTTTTTTTCCAGAGCCTGA, which sensor-assay potency score (higher = more potent) is on record?
**A.** The sensor-assay potency score (higher = more potent) was -1.24.

**Q.** For TATACTTTTTTTCCAGAGCCTG, which sensor-assay potency score (higher = more potent) is on record?
**A.** The sensor-assay potency score (higher = more potent) was -1.

**Q.** For TTATAGATGTCATTATACTTTT, which sensor-assay potency score (higher = more potent) is on record?
**A.** Its sensor-assay potency score (higher = more potent) is -1.32.

**Q.** TTGAGGGCCAGGACTCGGCATT was tested. Which sensor-assay potency score (higher = more potent) did it give?
**A.** The sensor-assay potency score (higher = more potent) was -1.45.

**Q.** For TCTATCTTATCGCATCGCTTCT, which sensor-assay potency score (higher = more potent) is on record?
**A.** Its sensor-assay potency score (higher = more potent) is -0.911.

**Q.** Which sensor-assay potency score (higher = more potent) does the source give for TTTTTGAGGGCCAGGACTCGGC here?
**A.** The sensor-assay potency score (higher = more potent) was -1.25.

**Q.** For TCTTATCGCATCGCTTCTGCAG, which sensor-assay potency score (higher = more potent) is on record?
**A.** Its sensor-assay potency score (higher = more potent) is -1.

**Q.** How did the sensor-assay potency score (higher = more potent) turn out when TTGGCTTCTATCTTATCGCATC was run?
**A.** The sensor-assay potency score (higher = more potent) was -1.13.

**Q.** TTCTATCTTATCGCATCGCTTC was tested. Which sensor-assay potency score (higher = more potent) did it give?
**A.** The sensor-assay potency score (higher = more potent) was -0.589.

**Q.** For TATCTTATCGCATCGCTTCTGC, which sensor-assay potency score (higher = more potent) is on record?
**A.** The sensor-assay potency score (higher = more potent) was 0.0139.

**Q.** Which sensor-assay potency score (higher = more potent) does the source give for TTGGATCTTGGCGAGTAGGGGC here?
**A.** The sensor-assay potency score (higher = more potent) was -0.336.

The sequences below were run against NARF in the same assay as above. Conditions: shRNA.

**Q.** TGAGGTATCACATTTCTTGTTA was tested. Which sensor-assay potency score (higher = more potent) did it give?
**A.** Its sensor-assay potency score (higher = more potent) is -0.0479.

**Q.** For TATTTGAGCAATTTCACCTGAT, which sensor-assay potency score (higher = more potent) is on record?
**A.** The sensor-assay potency score (higher = more potent) was 0.609.

**Q.** With TTTCTTACTACATTCCTTGCGC as the sequence, how does the sensor-assay potency score (higher = more potent) read?
**A.** The sensor-assay potency score (higher = more potent) was 0.306.

**Q.** With TTGAACAGCTCCTTGGCCGCAT as the sequence, how does the sensor-assay potency score (higher = more potent) read?
**A.** The sensor-assay potency score (higher = more potent) was 0.2.

**Q.** How did the sensor-assay potency score (higher = more potent) turn out when TTTAGCAGCAAAATAAGGCAAA was run?
**A.** The sensor-assay potency score (higher = more potent) was -0.927.

**Q.** How did the sensor-assay potency score (higher = more potent) turn out when TTGAGGAAACCACAGAGTCTTC was run?
**A.** Its sensor-assay potency score (higher = more potent) is -1.68.

**Q.** For TTATTTGAGCAATTTCACCTGA, which sensor-assay potency score (higher = more potent) is on record?
**A.** Its sensor-assay potency score (higher = more potent) is 0.612.

**Q.** Which sensor-assay potency score (higher = more potent) does the source give for TGGTGCAATCTTGTCTCGCTGT here?
**A.** The sensor-assay potency score (higher = more potent) was -0.584.

**Q.** TTCTTTTTGACTCTCCAGGATA was tested. Which sensor-assay potency score (higher = more potent) did it give?
**A.** Its sensor-assay potency score (higher = more potent) is -1.07.

Source: the OligoGym collection
